A selection: hits, their analogues and other compounds. The true share with any hit is near 2%.
TLR4-MyD88 BLA = TLR4-MyD88 interaction inhibition in cells; O00206+Q99836; HeLa CL3-4 TLR4/MyD88 BLA complementation, FRET ratio; inhibition, % at 8.4 µM; 200,000 tested, 0.18% active; in the data active = inhibition above about 25%;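 also: 0% = vehicle and 100% = reference inhibitor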
ABHD5-PLIN5 inh = blocks binding of human ABHD5 to perilipin-5; Q00G26+Q8WTS1; Split G. princeps luciferase complementation, luminescence, 4 h; inhibition, % at 4 µM; 360,000 tested, 0.78% active;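 active = inhibition above the mean inhibition across every tested compound plus 3 SD, cut at about 22% in these data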;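 also: 0% = DMSO only wells and the 100% control is not disclosed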
Exocytosis inh = blocks lytic granule exocytosis; TALL-104 LAMP-1 surface exposure, flow cytometry; cells stimulated with thapsigargin and PMA; inhibition, % at 10 µM; 360,000 tested, 0.66% active;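 active = inhibition above about 55%, limit read from the data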
NOD2-RIPK2 inh = blocks binding of human NOD2 to RIPK2; CHO BLA complementation NOD2-RIPK2, CCF4 ratio; O43353; 360,000 tested, 0.38% active; inhibition, % at 4.98 µM; in the data active = inhibition above about 21%;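 also: 0% = vehicle only and 100% = reference blocker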
TLR9-MyD88 inh = inhibitors of human TLR9-MyD88 binding | inhibition, % at 4.98 µM | AID 504734 | CHO BLA complementation TLR9-MyD88, CCF4 FRET ratio | 340,000 tested, 0.21% active;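 active = inhibition above the mean over all tested compounds plus 3 SD, cut at about 21% in these data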;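 also: 0% = DMSO only wells and 100% = clavulanate BLA inhibitor control wells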
Beta2AR agonist = activates human beta-2 adrenergic receptor causing internalization. P07550. Am2.2-beta2AR cells, FAP receptor internalization, flow cytometry. response, % (no concentration beside the values). 340,000 tested, 0.43% active. AID 504454;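 active = response above a set limit, near 3 SD of response in nonfluorescent compounds, cut at about 42% in these data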
Numbers without * were called inactive; nt = no result shown.

SMILES | TLR4-MyD88 BLA | ABHD5-PLIN5 inh | Exocytosis inh | NOD2-RIPK2 inh | TLR9-MyD88 inh | Beta2AR agonist
CN(Cc1ccc(Cl)c(Cl)c1)C(C(=O)NCc1ccccc1)c1ccc(C(F)(F)F)cc1 (configuration not stated) | nt | -28.9 | -6.9 | -4.1 | nt | nt
CC1(C)CC(=O)C2=C(C1)N=C1c3ccccc3C(=O)C1C2c1ccc(Cl)cc1 (configuration not stated) | 14.0 | 22.1* | 34.2 | -12.0 | 1.6 | 8.7
CC(NC(=O)c1ccc(Cl)c(S(=O)(=O)NC2CC2)c1)c1ccco1 (configuration not stated) | nt | 10.6 | -5.5 | 4.2 | 7.9 | nt
Cc1nc2ccccn2c1C(=O)N=Nc1c(O)n(CCC(C)C)c2ccccc12 | -6.8 | -3.7 | 70.7* | 3.0 | -3.0 | 45.4*
CCOC(=O)C1CCN(C(=O)Nc2ccc3nc(-c4ccco4)c(-c4ccco4)nc3c2)CC1 | 17.0 | 30.7* | -1.4 | 3.5 | 14.1 | 19.9
COc1ccccc1NC(=O)c1cc(-c2ccc(C)o2)nc2ccccc12 | nt | 8.2 | 11.6 | -6.8 | -1.1 | 5.6
COc1ccc(/C=C/C(=O)c2ccc([N+](=O)[O-])o2)cc1 | nt | 18.0 | 26.2 | -2.7 | 1.3 | 59.2*
O=C(c1ccccc1)N1CCN(C(=O)c2nn3c(C(F)(F)F)cc(-c4ccco4)nc3c2Br)CC1 | nt | 22.3* | -10.2 | -4.4 | -10.2 | -4.7
Cc1cc(C)c2c(N)c(S(=O)(=O)Cc3ccccc3)sc2n1 | -5.6 | 1.2 | 1.8 | 2.9 | -6.5 | -13.8
COc1cccc(-n2nnnc2S(C)(=O)=O)c1 | 7.2 | 67.8* | 80.0* | 49.0* | 21.9* | 32.4
CCCCc1cc(=O)oc2cc(C)cc(OCC(=O)N3C[C@H]4C[C@@H](C3)c3cccc(=O)n3C4)c12 | nt | 1.6 | 0.8 | -3.1 | 6.4 | 8.4
O=C(O)Cn1c2c(c3ccccc31)CSc1ccc(Cl)cc1-2 | nt | 22.8* | -0.9 | -0.8 | -6.9 | -0.6
Cc1ccc(C(=O)Nc2nnc([C@H]3C[C@H](O)[C@@H](CO)O3)s2)cc1 | nt | 5.5 | 11.6 | -2.4 | nt | nt
COc1ccccc1N=C1NC(=O)/C(=C/c2ccc(N(C)C)cc2)S1 | nt | 4.4 | 67.4* | 17.3 | 9.0 | -34.4
COC(=O)Cn1c(=NC(=O)c2cc(-c3cccs3)nc3ccccc23)sc2cc(S(N)(=O)=O)ccc21 | -21.2 | 25.8* | 19.5 | -14.1 | -1.4 | 6.1
O=c1ccn([C@@H]2O[C@H](CNCc3cccc4c3sc3ccccc34)[C@@H](O)[C@H]2O)c(=O)[nH]1 | nt | 2.6 | -3.0 | 0.4 | nt | nt
O=Nc1c(-c2c(O)[nH]c3cc(Br)ccc23)[nH]c2ccccc12 | nt | 2.5 | 26.6 | 4.0 | 16.7 | 43.2*
O=C1C2C3C=CC(C3=C3CCCCC3)C2C(=O)N1c1ccccc1 (configuration not stated) | 5.6 | 9.3 | 79.9* | -14.2 | -5.3 | 6.7
CCOc1ccc(/C=C/C2=Cc3c(sc(NC(=O)CSc4n[nH]c(N)n4)c3C#N)C(C)(C)C2)cc1 | 13.9 | 6.1 | 77.6* | 13.7 | -1.2 | -4.1
CCOc1ccc(CN(C)C(=O)[C@H](Cc2ccccc2)NC(=O)OCc2ccccc2)cc1OC | nt | 5.0 | 55.8* | -7.8 | 7.0 | 15.2
CCOc1ccc(C2NC(=O)C(C#N)=C(S)N2c2cccc(C)c2)cc1OC (configuration not stated) | -1.1 | -1.8 | 69.3* | -0.4 | -6.3 | -0.1
CCOC(=O)[C@]12CCCC=C1N(Cc1ccc(Cl)cc1Cl)C(=O)[C@H](CC(=O)NCCC(C)C)C2 | nt | -7.1 | 0.8 | -2.1 | nt | nt
CCNC(=O)CN(CCc1ccccc1)S(=O)(=O)c1ccc(OC)cc1 | 3.3 | 1.6 | -0.6 | 5.7 | -6.6 | -0.1
CC(=NNC(=O)COc1cccc(C)c1)c1cccnc1 | nt | 0.4 | -1.6 | 0.3 | 2.6 | 0.8
COc1ccc(Cn2c(C)nc3c(c2=O)c2nc4ccccc4nc2n3Cc2ccco2)cc1 | nt | 32.6* | 42.7 | 14.5 | 3.1 | 11.5
SMILES | TLR4-MyD88 BLA | ABHD5-PLIN5 inh | Exocytosis inh | NOD2-RIPK2 inh | TLR9-MyD88 inh | Beta2AR agonist
CC1(C)C(/C=C/C=C/C=C/C=C2\N(CCCCS(=O)(=O)O)c3ccc4ccccc4c3C2(C)C)=[N+](CCCCS(=O)(=O)[O-])c2ccc3ccccc3c21 | nt | 53.7* | -22.7 | 1.5 | 12.8 | 57.5*
COc1cccc(-c2cnc(C(O)c3cc(C)cc(C)c3)[nH]2)c1 (configuration not stated) | nt | 0.8 | -2.0 | 7.4 | nt | nt
Nc1nc(SCC(=O)NC2CCCCC2)n[nH]1 | nt | -4.8 | 76.0* | 5.2 | 5.1 | -3.5
COC(C[C@H](O)[C@@H](C)[C@@H](O)COCc1ccccc1)OC | nt | -1.1 | 43.6 | -4.4 | -2.1 | 6.5
Nc1sccc1C(=O)NCCN1CCOCC1 | nt | -11.3 | -0.8 | -4.8 | nt | nt
O=C(NCC[C@H]1CC[C@@H](NC(=O)C2CCC2)[C@@H](CO)O1)c1cc(Cl)cc(Cl)c1 | nt | 1.0 | 17.7 | -11.1 | nt | nt
O=C(O)c1ccccc1NN=Cc1ccccc1 | nt | -10.4 | 59.9* | 2.4 | -5.8 | -7.1

Screens deposited in PubChem by several laboratories.
